This is a sample that favours compounds with a hit; in the whole collection about 11% have one here.
12-hLO inh: inhibitors of human 12-lipoxygenase (ALOX12); 0.12% of 150,000 active; purified 12-hLO, xylenol orange hydroperoxide absorbance; AID 1452; P18054; Potency, µM (titrated, usually from 57.1 µM), without a hit: at the top dose activity change, negative = inhibition, most hits filed as inhibitors; also: potency is read from the fitted curve at half-maximal effect; nearly all actives have a fitted effect of over 55% in size
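Purified human 12hLO (150 nM), preincubated 15 min with compound, then 40 uM arachidonic acid for 30 min, room temperature, Hepes pH 7.0 with 0.01% Triton X-100. Hydroperoxide detected by ferrous iron/xylenol orange; 573/405 nm absorbance ratio gives reaction progress.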
IMPase Li cell: membrane-permeable IMPase blocker, potentiated with lithium | CHO-M1 cells, IP1 TR-FRET (IP-One), carbachol + lithium | Potency, µM (doses to about 59.4 µM), inactives show top-dose activity, negative = IMPase inhibition, hits mostly inhibitors | 0.35% of 210,000 active | AID 1457;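 also: IP1 builds up when IMPase is blocked and the TR-FRET signal falls; potency is read from the fitted curve at half-maximal effect; plate controls were basal vehicle for no effect and high inhibitor control for full effect; nearly all actives have a fitted effect of over 50% in size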
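CHO-M1, 2000 cells/well, 16–30 h culture; cpd + low Li+, 30 min 37C; lysis with d2-IP1/Eu-anti-IP1 Ab, 10 min RT; TR-FRET 665/620 ratio and 620 channel; AC50 via Hill.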
PNC inhibitor: inhibitors of perinucleolar compartment assembly | PC3M PTB-GFP, PNC prevalence imaging, 16 h; hits give low values | 3.1% of 140,000 active | activity change (PNC), negative = inhibition, % at 10 µM;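 active = readout at or below -70, meaning at least 70% loss of cells showing the perinucleolar compartment, a nuclear body marking cancer cells; inconclusive = readout between -30 and a set limit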;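 also: plate controls were DMSO wells for no effect and camptothecin positive control wells for full effect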
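Read-out is percentage of cells bearing a perinucleolar compartment, from automated 20x imaging of fixed, Hoechst-stained PC3M PTB-GFP cells. Cells were seeded 4 h, then exposed 16 h to compound (23 nl of library stock) in duplicate plates.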
HPGD inh: blocks human HPGD enzyme activity | Potency, µM, for the others: at the highest dose activity change, negative = inhibition, most hits filed as inhibitors | purified HPGD, NADH fluorescence kinetic, PGE2 substrate | 4.3% of 150,000 active | AID 894; active = well fitted inhibition curve with a large enough effect, not every such curve was filed as active; inconclusive = small, poorly fitted or top-dose-only effect, or another doubt; inactive = no such curve, though single readings can be large or run the other way; also: potency is read from the fitted curve at half-maximal effect
Target sequence (P15428 whole entry, looked up): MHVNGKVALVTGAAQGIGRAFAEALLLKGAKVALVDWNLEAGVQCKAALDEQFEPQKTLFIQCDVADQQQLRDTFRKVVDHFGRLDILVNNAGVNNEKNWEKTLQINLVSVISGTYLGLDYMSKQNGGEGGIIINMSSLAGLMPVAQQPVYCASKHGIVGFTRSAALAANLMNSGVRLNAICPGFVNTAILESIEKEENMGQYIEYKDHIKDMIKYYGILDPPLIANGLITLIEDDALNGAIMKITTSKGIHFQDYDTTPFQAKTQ
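20 nM HPGD preincubated 15 min at room temperature with compound in 50 mM Tris-HCl pH 8, 0.01% Tween 20. Started with 1 mM NAD+ and 30 uM prostaglandin E2; NADH fluorescence (360/450 nm) read 5 times over 30-s intervals, last minus first.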
IMPase cell inh: membrane-permeable compound that blocks inositol monophosphatase; 120,000 tested, under 10 active; inhibition (IP1 accumulation), % at 46.1 µM; AID 901; CHO-M1 cells, IP1 accumulation, HTRF TR-FRET ratio; active = well fitted curve in the direction sought with a large enough effect in the signal ratio, not every such curve was filed as active; inconclusive = small, poorly fitted or top-dose-only effect, or a change in a side signal; inactive = no such curve, though single readings can be large or run the other way; the % refers to the signal ratio;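 also: cells stimulated with carbachol in lithium chloride buffer; plate controls were DMSO basal wells for no effect and reference inhibitor wells for full effect; higher means more IMPase inhibition seen as more IP1 and lower FRET ratio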
Target sequence (P97697 whole entry, looked up): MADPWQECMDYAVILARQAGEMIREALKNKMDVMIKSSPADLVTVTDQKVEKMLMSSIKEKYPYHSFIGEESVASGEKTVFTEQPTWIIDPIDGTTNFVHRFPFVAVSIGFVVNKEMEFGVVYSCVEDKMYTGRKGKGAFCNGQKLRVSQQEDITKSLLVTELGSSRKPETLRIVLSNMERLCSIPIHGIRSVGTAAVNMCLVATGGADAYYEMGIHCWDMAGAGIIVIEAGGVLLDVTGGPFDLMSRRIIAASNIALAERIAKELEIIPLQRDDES
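Carbachol-driven Gq signalling in CHO-M1 cells (2000/well) generates IP1. Compounds that block IMPase raise IP1 and so reduce the FRET signal from Eu-anti-IP1 and d2-IP1 after a 10 min room-temperature lysis.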
ALDH1A1 block: ALDH1A1 (human) enzyme inhibition | P00352 | Purified ALDH1A1, NADH fluorescence, propionaldehyde substrate | Potency, µM (highest dose often 75.3 µM), for inactives: top-dose activity, negative = inhibition, actives largely listed as inhibitors | 7.3% of 220,000 active | AID 1030; active = well fitted inhibition curve with a large enough effect, not every such curve was filed as active; inconclusive = small, poorly fitted or top-dose-only effect, or another doubt; inactive = no such curve, though single readings can be large or run the other way;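 also: potency is read from the fitted curve at half-maximal effect; plate controls were no enzyme wells and a reference inhibitor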
* hit, by the source's call; ? = inconclusive; . = not tested or not shown; [ ] = another dose, or the depositor's remark. Unless noted, calls follow the shape of the dose curve; as a rule, active = well fitted curve in the direction sought with a large enough effect; inconclusive = small, poorly fitted or top-dose-only effect, or another doubt; inactive = no such curve, though single readings can be large; an effect the other way counts as inactive or inconclusive. Unless noted, % is scaled to controls: 0 for no effect and ±100 for the full control effect.

SMILES | 12-hLO inh | IMPase Li cell | PNC inhibitor | HPGD inh | IMPase cell inh | ALDH1A1 block
CN(C(=O)CSc1nc2ccccc2n1CCc1ccccc1)C1CCS(=O)(=O)C1 (stereo not drawn) | 4% | 16%[38.3 µM] | ? | -14% | 7 | 22µM*
CCN(CC)c1ccc(C2CC(=O)Nc3cc(OC)c(OC)cc32)cc1 (stereo not drawn) | -5% | 7%[38.3 µM] | 28 | -10% | 9 | 13µM*
NC(=O)C1CCN(C(=O)CSc2nc3ccccc3s2)CC1 | 2% | 28%[38.3 µM] | -20 | -9% | -4 | ?
CCCc1cc(-c2n[nH]c(C(=O)OCC)c2-c2cscn2)c(O)cc1O | -5% | 6%[38.3 µM] | 35 | 3% | -8 | 8.9µM*
CCCCn1cnc2c(sc3nc4c(cc32)CSC(C)(C)C4)c1=O | -5% | -28% | -27 | -17% | . | 1.1µM*
O=C(Nc1ccc(Cl)c(Cl)c1)N1CCSC1c1ccco1 (stereo not drawn) | ? | 27%[38.3 µM] | 13 | 22µM* | 7 | 5µM*
COc1ccc(-c2nc3cnc(N4CCOCC4)nc3n(-c3ccc(OC)cc3)c2=O)cc1 | . | -16% | . | . | . | ?
COCCN1C(=O)N[C@@H](c2cccc(C(F)(F)F)c2)C(C(C)=O)=C1C | . | 5% | . | -14% | . | -7%
CC(C)c1ccc(NC(=O)C(c2ccccc2)N2CCN(C(=O)c3ccco3)CC2)cc1 (stereo not drawn) | 3% | 3%[38.3 µM] | -23 | -17% | 11 | 13µM*
C=CCNc1nnc(SC2CC(=O)N(c3ccc(OC)cc3)C2=O)s1 (stereo not drawn) | 0% | 2%[38.3 µM] | -6 | ? | 4 | 2µM*
CC1(C)CCC[C@@]2(C)C1CC[C@@](C)(O)[C@@H]2CC[C@@](C)(O)C1CO1 (stereo partly drawn) | . | 6% | . | -5% | . | ?
O=C(NCc1cccs1)C(=O)NCC1OCCCN1S(=O)(=O)c1cccs1 (stereo not drawn) | . | 1% | . | . | . | 14µM*
CC(C)C[C@H]1COC(c2ccc(Br)cc2)=N1 | 1%[0.00818 µM] | 11% | . | -14% | . | 4%
Cc1ccc(/C=N/n2c(C3CCCCC3)n[nH]c2=S)o1 | -1% | 6% | 57 | 28µM* | . | ?
COC(=O)NC(c1ccc2ccccc2c1)C(C(C)=O)C(=O)OC (stereo not drawn) | . | . | . | . | . | -4%[13.5 µM]
CCOc1ccc(C(=O)N2CCCC2)cc1 | -1% | 2% | -10 | 7.9µM* | 2 | -1%
CC(C)CN1C2CCCC1CC(NC(=S)NCc1ccco1)C2 (stereo not drawn) | . | 7% | . | . | . | 2%
CCCCC(C)(O)C/C=C/[C@H]1[C@H](O)CC(=O)[C@@H]1CCCCCCC(=O)O (stereo partly drawn) | 14% | -7% | . | -9% | . | 1%
CC(=O)NC(c1ccco1)c1ccc2cccnc2c1O (stereo not drawn) | ? | 1%[38.3 µM] | 19 | -1% | 7 | -2%
O=C(c1ccccc1)C1O[C@H]1c1ccccc1 (stereo partly drawn) | . | 7% | . | -8% | . | 0%
CCN(CC(=O)O)CC(=O)O | 3%[11.4 µM] | 4% | . | -11% | . | -4%[13.5 µM]
CN(C)c1ccc(C=Nc2cnn(C)c2C(N)=O)cc1 | 2% | 39%[38.3 µM] | 7 | -29% | 2 | 3.5µM*
Nc1ncnc2c1ncn2[C@@H]1O[C@H](C(=O)NC2CC2)[C@H](O)[C@H]1O | . | -1% | . | -18% | . | 3%
Cc1cc(O)c(C(C)(C)C)cc1Sc1cc(C(C)(C)C)c(O)cc1C | -3% | -5% | . | -28% | . | ?
CN(Cc1ccccc1)C(=O)c1ccco1 | . | 1% | . | . | . | 5%
SMILES | 12-hLO inh | IMPase Li cell | PNC inhibitor | HPGD inh | IMPase cell inh | ALDH1A1 block
Cc1nc2c(cc1C(=O)N/N=C/c1ccc(O)c(O)c1)c(=O)n(C)c(=O)n2C | 2% | 8% | -89* | -3% | . | 4%
COc1ccc(/C=N/NC(=O)CSc2ccccc2)cc1OC | -2% | 7% | -7 | -10% | . | ?
O=C(/N=C1\NC(=O)C(F)(C(F)(F)F)S1)NC1CCCCC1 (stereo not drawn) | -12% | -1%[38.3 µM] | 17 | 7.9µM* | -3 | 7.1µM*
CCOCCCNC(=O)/C(C#N)=C/c1ccc([N+](=O)[O-])o1 | . | 24% | . | . | . | 4µM*
Cc1ccc(S(=O)(=O)N2CCN(S(=O)(=O)c3ccccc3)C2)cc1 | -2% | -14%[38.3 µM] | -22 | 2% | 5 | -4%
O=[N+]([O-])c1ccc2nc(NCCCO)nc(-c3ccccc3)c2c1 | 0% | -6% | 28 | 14µM* | . | 1%
COc1ccc(NC(=O)C(NC(=O)CC2NC(=O)NC2=O)c2ccccc2)cc1 (stereo not drawn) | -4% | -1% | -115* | -3% | 5 | 8%
CCc1cc2c(=O)n(Cc3ccco3)c(SCc3c(C)noc3C)nc2s1 | -3% | 40%[38.3 µM] | ? | -12% | 7 | 22µM*

Screening data (PubChem)
